Screening results from PubChem.
aSyn 5UTR act: Activators via SNCA 5'UTR binding, MLPCN. activity score, % (tested at 7.5 µM), hits read low. alpha-synuclein 5'UTR reporter, activators screen. hit rate 7.1% among 300,000; in the data active = activity score below about -60%
The depositor's hits bear a star. A selection follows.

SMILES	aSyn 5UTR act
O=C(/C=C/c1ccc2c(c1)OCCCO2)c1ccccc1O	-311*
COc1ccccc1Nc1nc(-c2cccs2)cs1	-254*
Cc1cccc(N(C(=O)c2nsc(Cl)c2Cl)C(C(=O)NC2CCCC2)c2ccc(O)cc2)c1 (stereo unspecified)	-82*
Cc1ccc(-c2nnc(SCC#CCOC(=O)c3ccco3)o2)cc1	-66*
c1ccc2cc(Sc3ncnc4c3oc3ccccc34)ccc2c1	-71*
Cc1cc(C(=O)Nc2sc(C)c(C)c2C#N)no1	-170*
O=C(/C=C\c1ccccc1OC(=O)c1ccccc1F)c1cc2ccccc2o1	-132*
Cc1cc(=O)[nH]c(N/N=C/c2ccccn2)n1	74
CC(=O)C1=C(C)OC(N)=C(C#N)C1c1cc2cc(C)c(C)cc2nc1Cl (stereo unspecified)	-68*
O=C(Nc1ccccc1)C1=C[C@@H](c2ccccc2)C[C@@H](OCc2ccc(CO)cc2)O1	-94*
COc1cccc(C(=O)CSc2nnnn2C2CCCCC2)c1	-74*
O=C(Nc1ccc(NC(=O)c2ccc([N+](=O)[O-])o2)cc1Cl)c1ccco1	-173*
CC1CC(C)CN(C(=O)c2cc3ccccc3o2)C1 (stereo unspecified)	-70*
Cc1ccc2nc(C(O)C(O)c3nc4ccc(C)cc4[nH]3)[nH]c2c1 (stereo unspecified)	-159*
C=CCN(c1ccccc1OC)S(=O)(=O)c1ccc(Cl)c(C(=O)Nc2ccc(N3CCOCC3)cc2)c1	89
Cc1ccc(N=Cc2sc(O)c3ccccc23)c(C)c1	-190*
O=C(Nc1cc2c(cc1Br)OCCO2)c1cccs1	-142*
CCN1CCN(Cc2ccc(NC(=O)Nc3ccc(OC)cc3)cc2)CC1	-74*
COc1cc2c(OC(C)=O)c3c(c(-c4ccc5c(c4)OCO5)c2cc1OC)C(=O)OC3	113
O=C(CCl)Nc1c(C(=O)Nc2ccc3c(c2)OCCO3)oc2ccccc12	-139*
CNc1nc(-c2ccc3c(c2)CCN3C(=O)c2ccccc2C)cs1	-88*
Cc1cc(C)c2c3c(sc2n1)C1(CCSCC1)C(C#N)=C(N)O3	-90*
CCOC(=O)c1nnc2cc(-c3ccc(Br)cc3)nn2c1C	-114*
Cc1ccc2nc(-c3ccc(N4C(=O)CC(N5CCC(C(N)=O)CC5)C4=O)cc3)sc2c1 (stereo unspecified)	-72*
CCOC(=O)C1=C(CSc2nc(-c3ccccc3)ccc2C#N)OC(N)=C(C#N)C1c1cccnc1 (stereo unspecified)	-84*
SMILES	aSyn 5UTR act
Nc1c(C(=O)c2ccccc2)oc2ccc(Br)cc12	-256*
C(=C\c1ccccc1)/C=N/N1CCN(c2ccccn2)CC1	-153*
COc1ccc(-c2noc(-c3ccc4c(c3)OCO4)n2)cc1	-72*
NC(=O)c1c(NC(=O)c2cccnc2)sc2c1CCCCC2	-177*
Cc1c(Cl)cccc1NC(=O)c1cc(-c2ccccc2O)n[nH]1	-206*
Cn1nnnc1SCc1csc(Nc2ccccc2)n1	-109*
O=c1cc(Cl)[nH]c(=O)n1Cc1ccc(F)cc1	-87*
COc1cc(-c2cc(C(=O)Nc3nc4ccccc4s3)c3ccccc3n2)cc(OC)c1OC	-65*
Cc1cccc(-n2ncc3c(NC4CCCCC4)ncnc32)c1	-90*
O=[N+]([O-])c1ccccc1/C=N/NC1=NCCCCC1	-173*
C#Cc1cccc(NC(=O)c2ccc(Cl)cc2Cl)c1	-185*
Cc1ccc(/C=C/C(=O)NCCc2ccccc2)o1	-99*
CCOC(=O)c1c(C)nc(-c2ccccc2)nc1NC(=O)CC	-87*
CCOC(=O)c1ccc(NC(=O)c2nc(S(=O)(=O)Cc3ccccc3)ncc2Cl)cc1	54
CC(C)(C)C(=O)Nc1ccc(-c2cc3cc(Cl)ccc3o2)cc1	-124*
CCN(CC)c1nc(C)nc2c1cnn2CCc1ccccc1	-185*
Cc1cc(NC(=O)CSc2nc3c(C)cccc3cc2C#N)no1	-209*
CC1=C([N+](=O)[O-])C(c2cccc(Br)c2)C2=C(N1)c1ccccc1C2=O (stereo unspecified)	90
CC(=O)Oc1ccc2occ(C(=O)c3ccccc3)c2c1	-134*
CN(C)c1ccc(NC(=O)C2C3C=CC(C3)C2C(=O)O)cc1 (stereo unspecified)	-73*
Cc1ccc(NC(=O)/C(C#N)=C/c2ccc(C)s2)c(C)c1	-92*
Cc1ccc(N/C=C/C(=O)c2ccccc2)cc1Br	-83*
CCn1ccc(C(=O)Nc2ccc(Cl)cn2)n1	-137*
Cc1cccc(-n2ncc3c(N4CCCc5ccccc54)ncnc32)c1	-123*
O=C(CCS(=O)(=O)c1ccccc1)Nc1cccc(-c2nc3ccccc3s2)c1	-135*
SMILES	aSyn 5UTR act
COc1ccc2oc(-c3ccco3)cc(=O)c2c1	-129*
O=C(c1cc2c(s1)-c1ccccc1OC2)N1CCCC1	-105*
Cc1nc(-c2ccc(C(=O)Nc3ccccc3F)cc2)cs1	92
CC1N/C(=C\C(=O)c2ccccc2)N(O)C1(C)C (stereo unspecified)	-124*
CCC1C(=O)n2nc(-c3ccccc3)cc2N=C1C (stereo unspecified)	-143*
Cc1ccc(SCc2nc(-c3ccccn3)no2)cc1	-106*
COc1ccc(OC)c2nc(-c3cccnc3)ccc12	-67*
Cc1nn(C)cc1/C=C/C(=O)c1ccccc1	-110*
COc1cccc(C(=O)NCC(=O)N2CCC(C)CC2)c1	-115*
O=C(Nc1nc2ccccc2s1)c1c(F)cccc1Cl	-86*
C(=N\Nc1nc2ccccc2s1)/c1ccc2c(c1)OCO2	-190*
c1ccc(-n2ncc3c(N4CCC5(CC4)OCCO5)ncnc32)cc1	-223*
